Experimental data reported in PubChem BioAssay.
The source made the active and inactive calls. Cut-off read from the data, not from the text of the source: active = fold change permeability below about 0.7 or above about 1.3; inactive = in between.

Assay: modulators of brain endothelial barrier permeability, primary screen, cell-based, FITC-avidin fluorescence, HTS (AID 1963498); note: test concentration not given here
Conditions: actives lie on both sides

Structure (SMILES) | fold change permeability
CN(C)CCCN1c2ccccc2CCc2ccc(Cl)cc21 | 1.1 (inactive)
O=C(O)CSCC(=O)NC1CCSC1=O (stereo not given) | 1.7 (active)
O=C1NCC2(CCN(CCc3ccccc3)CC2)O1 | 1 (inactive)
N#CSCC(=O)c1ccc(O)c(O)c1 | 1.1 (inactive)
O=[N+]([O-])c1ccc2c(c1)S(=O)(=O)C=C2 | 2.1 (active)
Nc1ncnc2c1ncn2C1CCCC1 | 0.9 (inactive)
CC(=O)NCCc1c[nH]c2ccc(O)cc12 | 1.1 (inactive)
NC(N)=NCCCCN=C(N)N | 1.2 (inactive)
CN(C)CCC=C1c2ccccc2C=Cc2ccccc21 | 1.1 (inactive)
Cc1ccc(C(=O)N(CCCN)C(c2oc3cc(Cl)ccc3c(=O)c2Cc2ccccc2)C(C)C)cc1 (stereo not given) | 1.6 (active)
COc1cc2nc(N3CCCC3)nc(NCCCCCN3CCCC3)c2cc1OC | 1.2 (inactive)
CCN(CC)CCNC(=O)c1ccc(N)cc1 | 0.8 (inactive)
N[C@@H](Cc1cnc[nH]1)C(=O)O | 0.9 (inactive)
O=c1cc(-c2ccc([N+](=O)[O-])cc2)nc2c(-c3ccc(Cl)cc3)c(Cc3ccccc3)[nH]n12 | 1.2 (inactive)
CCOC(=O)C12CC1/C(=N\O)c1ccccc1O2 (stereo not given) | 1.2 (inactive)
COc1ccccc1N1CCN(CCCNc2cc(=O)n(C)c(=O)n2C)CC1 | 1.4 (active)
NC(=O)NO | 1.1 (inactive)
N[C@@H](Cc1ccc(F)cc1)C(=O)O | 0.8 (inactive)
CC(C)C(=O)c1c(C(C)C)nn2ccccc12 | 1.3 (active)
CC(C)(C)c1cc(/C=C(\C#N)C(N)=S)cc(C(C)(C)C)c1O | 1.5 (active)
